From PubChem BioAssay
Where “and” joins values, the source holds several entries; their conditions need not be identical. Equal values may be shown once. Results filed as inconclusive are left out. Calls of active or inactive are those of the source.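 The calls were made as follows, unless noted: active = normalized viability below 100% at a tested concentration; inactive = the rest.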

Legend:
[1] = P. berghei load reduction in hepatocytes – cell-based, HepG2, luciferase luminescence, HepG2 viability, primary screen (AID 624349; in the data active = parasite load remaining mostly below about 12%, no sharp cut-off; inactive = mostly above about 10%;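 also: 100% = mean of DMSO negative control wells on the same plate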); conditions: P. berghei liver stage in HepG2, luciferase luminescence, concentration not given here; parasite load remaining: stronger effect = lower value; viability: measured here: HepG2 viability without parasites
[2] = Wnt pathway potentiators raising nuclear beta-catenin – imaging, WNT3A-conditioned medium, mouse C2C12, NPC library, primary screen (AID 1117326; in the data active = nuclear beta-catenin stimulation mostly above about 4.2%, no sharp cut-off; inactive = mostly below about 10%); conditions: stronger effect = higher value
[3] = stimulators of insulin release from INS-1E, primary screen, cell-based, 5 mM glucose, NPC library (AID 1117329;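 active = compound raises insulin release from rat beta cells at 5 mM glucose, no numeric limit stated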); conditions: rat INS-1E insulin secretion, at 10 µM, stronger effect = higher value
[4] = growth inhibition of GSK3B-pretreated HCT116 cells – cell-based, CellTiter-Glo, 0.2 to 20 µM (AID 1117336;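 active = compounds lowering colon cancer cell viability after pretreatment blocking the GSK3B kinase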); conditions: HCT116 viability after GSK3B inhibitor, at 20 µM, stronger effect = higher value
[5] = inhibition of endothelial tube formation, primary screen, imaging, VEGF stimulated, CD31 staining, tube area, NPC library (AID 1117340;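 active = compound that reduces growth-factor-driven endothelial tube area in a mixed cell culture, no cutoff stated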); conditions: VEGF-stimulated ADSC/ECFC co-culture, at 10 µM, stronger effect = higher value
[6] = GLP1 release stimulators, primary, NCI-H716, NPC library (AID 1117341;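 active = compound raises GLP1 secretion from the human gut endocrine cells, with no numeric limit stated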); conditions: NCI-H716 cells, at 10 µM, stronger effect = higher value
[7] = HCT116 colon cancer cell growth inhibition, primary screen, CellTiter-Glo luminescence, NPC library (AID 1117342;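 active = compounds that lower survival of HCT116 colon cancer cells in the luminescence readout, no numeric limit stated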); conditions: at 20 µM (top of the series)
[8] = reduced SW480 viability measured with CellTiter-Glo, NPC library, primary (AID 1117343;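 active = compounds that lower viability of the colon cancer cells in the luminescence readout, with no numeric limit stated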); conditions: CellTiter-Glo luminescence; at 20 µM (top of the series) unless noted
[9] = NPC library primary testing for decreased DLD-1 cell viability via CellTiter-Glo (AID 1117346;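 active = compounds that lower survival of DLD-1 colon cancer cells in the luminescence readout, no cutoff given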); conditions: DLD-1 viability, CellTiter-Glo luminescence; at 20 µM (top of the series)
[10] = test system: Aerobactin synthetase IucA (Klebsiella pneumoniae); assay: inhibition of K. pneumoniae IucA enzyme – biochemical, Tocris library, absorbance (AID 1345561; call rule not given here;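 also: 100% = enzyme without compound and 0% = no enzyme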); conditions: purified IucA enzyme assay, absorbance (OD) read-out; stronger effect = lower value;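 tested at 8 µM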
[11] = viability loss in pontine glioma line – cell-based, SU-DIPG-XVII, MIPE5.0, CellTiter-Glo, qHTS, dose response (AID 1347060; cut-off not given, nearly all actives have AC50 up to about 26 µM;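 also: cells exposed to compound for 48 hours before viability readout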); conditions: CellTiter-Glo ATP luminescence
[12] = viability loss in pontine glioma line – cell-based, SU-DIPG-XIII, MIPE4.0, CellTiter-Glo, qHTS, dose response (AID 1347061; cut-off not given, nearly all actives have AC50 up to about 37 µM;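 also: cells exposed to compound for 48 hours before readout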); conditions: CellTiter-Glo ATP luminescence
[13] = viability loss in pontine glioma line – cell-based, JHH-DIPG-1, MIPE4.0, CellTiter-Glo, qHTS, dose response (AID 1347062; cut-off not given, nearly all actives have AC50 up to about 27 µM); conditions: JHH-DIPG-1 viability, CellTiter-Glo ATP luminescence
[14] = growth inhibition of DIPG cells – cell-based, MIPE5.0 library, qHTS (AID 1347068; cut-off not given, nearly all actives have IC50 up to about 30 µM); conditions: SU-DIPG-XXV viability
[15] = viability loss with induced miR-34 in A549 – imaging, A549 dox-inducible miR-34, nuclei and caspase counts, primary screen (AID 1347080;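 active = compounds whose cell count with miR-34 switched on is under 0.7 times the count with it off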); conditions: A549 miR-34 inducible, Hoechst nuclei count, 48 h
[16] = MELAS cybrid and Rieske KO viability enhancers – cell-based, MELAS cybrids, Rieske KO mouse fibroblasts, CellTiter-Glo, primary screen (AID 1508586); conditions: low glucose;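 also: z relative to plate mean and SD of compound and empty wells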
[17] = drug combination growth inhibition, ovarian cancer – cell-based, oncology-focused library, rucaparib conditional, profiling panel (AID 1508598); conditions: patient-derived ovarian cancer cells, CellTiter-Glo viability, 144 h, stronger effect = lower value
[18] = target: NAD(+) hydrolase SARM1 (Homo sapiens) (UniProt Q6SZW1); assay: blocking NAD cleavage by SARM1 SAM-TIR – cell lysate, NAD-Glo luminescence (AID 1508614;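 active = compound whose remaining NAD level is above about 45 nM, limit read from the data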;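 also: higher remaining NAD means stronger inhibition of SARM1 NADase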); conditions: SAM-TIR HEK293T lysate NADase, at 1 µM, stronger effect = higher value
NAD(+) hydrolase SARM1 (Homo sapiens), sequence (Q6SZW1 whole entry, looked up): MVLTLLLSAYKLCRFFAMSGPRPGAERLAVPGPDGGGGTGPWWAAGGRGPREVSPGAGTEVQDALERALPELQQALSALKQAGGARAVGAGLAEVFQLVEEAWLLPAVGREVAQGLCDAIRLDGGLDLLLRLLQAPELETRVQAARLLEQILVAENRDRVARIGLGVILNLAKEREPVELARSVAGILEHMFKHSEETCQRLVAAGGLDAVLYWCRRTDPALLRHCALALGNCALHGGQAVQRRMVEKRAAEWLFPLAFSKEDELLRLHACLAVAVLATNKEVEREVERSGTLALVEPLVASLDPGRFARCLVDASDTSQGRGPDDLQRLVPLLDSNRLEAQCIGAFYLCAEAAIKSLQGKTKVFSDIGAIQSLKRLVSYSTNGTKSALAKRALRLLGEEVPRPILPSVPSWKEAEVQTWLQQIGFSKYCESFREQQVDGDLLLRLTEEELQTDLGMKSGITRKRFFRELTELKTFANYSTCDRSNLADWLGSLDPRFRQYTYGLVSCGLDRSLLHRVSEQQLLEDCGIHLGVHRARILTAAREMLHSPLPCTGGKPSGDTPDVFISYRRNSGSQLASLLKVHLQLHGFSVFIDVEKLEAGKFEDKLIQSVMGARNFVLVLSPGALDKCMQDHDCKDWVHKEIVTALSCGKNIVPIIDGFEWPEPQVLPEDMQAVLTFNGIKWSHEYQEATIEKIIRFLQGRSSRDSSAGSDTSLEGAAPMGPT

[19] = galactose survival enhancers in mitochondrial complex I cybrids – cell-based, galactose medium, ATP luminescence, primary screen (AID 1645843;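 active = z-score of at least 1.8 in each of two replicates, scored against plate mean and spread of sample wells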;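 also: positive z means more ATP and so rescue of galactose-driven cybrid death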); conditions: complex I mutant cybrid cells, 72 h, stronger effect = higher value
[20] = EMT-state selective cytotoxicity in co-culture – imaging, PC-3E GFP, TEM4-18 mCherry, primary screen (AID 1345086;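 active = compounds killing one labelled cell type while sparing the other, by normalised counts and ratio limits, not self-fluorescent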;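 as to all read-outs here: cells exposed to compound for 72 h before imaging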;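 as to red/green cell ratio (normalised): normalised mesenchymal count divided by normalised epithelial count so high means epithelial killing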); conditions: PC-3E GFP / TEM4-18 mCherry co-culture, imaging cell counts, at 1 µM; for red/green cell ratio (normalised): actives lie on both sides, counts scaled to control wells, 1 = unselective
[21] = stronger effect = lower value, cell number ratio, induced over uninduced
[22] = measured here: relative caspase fold change +Dox/-Dox
[23] = measured here: total cells with miR-34 induction, stronger effect = lower value
[24] = measured here: total cells without miR-34 induction
[25] = measured here: epithelial PC-3E GFP cell survival
[26] = measured here: mesenchymal TEM4-18 mCherry cell survival

Nc1nc(Cl)nc2c1ncn2[C@@H]1O[C@H](CO)[C@@H](O)[C@@H]1F
parasite load remaining [1]: 11.2% (inactive) | viability [1]: 84% | nuclear beta-catenin stimulation ([2]; at 10 µM): 30.8% (inactive) | nuclear beta-catenin stimulation ([2]; stimulation, at 2 µM): 17.4% | insulin secretion stimulation [3]: 0.1% (inactive) | viability decrease [4]: 44.1% (active) | tube area decrease [5]: 104% (active) | GLP1 secretion stimulation [6]: 0.3% (inactive) | inhibition of viability [7]: 80.9% (active) | viability decrease (inhibition) [8]: 59.6% (active) | viability decrease (inhibition) [9]: 43.5% (inactive) | remaining activity [10]: 104% (inactive) | AC50 [11]: 332 nM (active) | outcome [12]: inactive | outcome [13]: inactive | outcome [14]: inactive | fold change [15, 21]: 1.02 (inactive) and 0.96 (inactive) | fold change [15, 22]: 1.45 and 0.847 | cell count [15, 23]: 3880 and 3040 | cell count [15, 24]: 3820 and 3160 | z-score ([16]; MELAS cybrid survival, CellTiter-Glo 48 h, stronger effect = higher value): -2.1 | z-score ([16]; Rieske KO mouse fibroblast survival, CellTiter-Glo 72 h): 2.02 | viability ([17]; at 0.000305 µM, OCI-C5x cells, with rucaparib 10 µM, 100% = cells with rucaparib alone): 115% (inactive) | viability ([17]; at 0.000305 µM, OCI-C5x cells, without rucaparib): 107% (inactive) | viability ([17]; at 0.000305 µM, OCI-P5x cells, with rucaparib 20 µM, 100% = cells with rucaparib alone): 116% (inactive) | viability ([17]; at 0.000305 µM, OCI-P5x cells, without rucaparib): 113% (inactive) | viability ([17]; at 0.00122 µM, OCI-C5x cells, with rucaparib 10 µM, 100% = cells with rucaparib alone): 118% (inactive) | viability ([17]; at 0.00122 µM, OCI-C5x cells, without rucaparib): 113% (inactive) | viability ([17]; at 0.00122 µM, OCI-P5x cells, with rucaparib 20 µM, 100% = cells with rucaparib alone): 112% (inactive) | viability ([17]; at 0.00122 µM, OCI-P5x cells, without rucaparib): 109% (inactive) | viability ([17]; at 0.00488 µM, OCI-C5x cells, with rucaparib 10 µM, 100% = cells with rucaparib alone): 116% (inactive) | viability ([17]; at 0.00488 µM, OCI-C5x cells, without rucaparib): 110% (inactive) | viability ([17]; at 0.00488 µM, OCI-P5x cells, with rucaparib 20 µM, 100% = cells with rucaparib alone): 115% (inactive) | viability ([17]; at 0.00488 µM, OCI-P5x cells, without rucaparib): 118% (inactive) | viability ([17]; at 0.0195 µM, OCI-C5x cells, with rucaparib 10 µM, 100% = cells with rucaparib alone): 113% (inactive) | viability ([17]; at 0.0195 µM, OCI-C5x cells, without rucaparib): 112% (inactive) | viability ([17]; at 0.0195 µM, OCI-P5x cells, with rucaparib 20 µM, 100% = cells with rucaparib alone): 111% (inactive) | viability ([17]; at 0.0195 µM, OCI-P5x cells, without rucaparib): 95% (active) | viability ([17]; at 0.0781 µM, OCI-C5x cells, with rucaparib 10 µM, 100% = cells with rucaparib alone): 98% (active) | viability ([17]; at 0.0781 µM, OCI-C5x cells, without rucaparib): 78.6% (active) | viability ([17]; at 0.0781 µM, OCI-P5x cells, with rucaparib 20 µM, 100% = cells with rucaparib alone): 111% (inactive) | viability ([17]; at 0.0781 µM, OCI-P5x cells, without rucaparib): 84.8% (active) | viability ([17]; at 0.313 µM, OCI-C5x cells, with rucaparib 10 µM, 100% = cells with rucaparib alone): 24% (active) | viability ([17]; at 0.313 µM, OCI-C5x cells, without rucaparib): 24.6% (active) | viability ([17]; at 0.313 µM, OCI-P5x cells, with rucaparib 20 µM, 100% = cells with rucaparib alone): 57.8% (active) | viability ([17]; at 0.313 µM, OCI-P5x cells, without rucaparib): 29.3% (active) | viability ([17]; at 1.25 µM, OCI-C5x cells, with rucaparib 10 µM, 100% = cells with rucaparib alone): 22.5% (active) | viability ([17]; at 1.25 µM, OCI-C5x cells, without rucaparib): 23.9% (active) | viability ([17]; at 1.25 µM, OCI-P5x cells, with rucaparib 20 µM, 100% = cells with rucaparib alone): 42.3% (active) | viability ([17]; at 1.25 µM, OCI-P5x cells, without rucaparib): 20.5% (active) | viability ([17]; at 5 µM, OCI-C5x cells, with rucaparib 10 µM, 100% = cells with rucaparib alone): 19.1% (active) | viability ([17]; at 5 µM, OCI-C5x cells, without rucaparib): 19.7% (active) | viability ([17]; at 5 µM, OCI-P5x cells, with rucaparib 20 µM, 100% = cells with rucaparib alone): 36.1% (active) | viability ([17]; at 5 µM, OCI-P5x cells, without rucaparib): 18.2% (active) | remaining NAD [18]: 10 nM (inactive) | z-score [19]: -0.56 (inactive) and -2.21 (inactive)

COc1cc(N)c(Cl)cc1C(=O)NC1CCN(CCCOc2ccc(F)cc2)CC1OC (centres undefined)
parasite load remaining [1]: 96.4% (inactive) | viability [1]: 81.1% | nuclear beta-catenin stimulation ([2]; at 10 µM): 13% (inactive) | nuclear beta-catenin stimulation ([2]; stimulation, at 2 µM): 3.1% | insulin secretion stimulation [3]: 7.5% (inactive) | viability decrease [4]: 20.6% (inactive) | tube area decrease [5]: -0.4% (inactive) | GLP1 secretion stimulation [6]: 13.3% (inactive) | inhibition of viability [7]: 53.9% (active) | viability decrease (inhibition) [8]: 66.7% (active) | viability decrease (inhibition) [9]: 22.4% (inactive) | red/green cell ratio (normalised) [20]: 0.95 (inactive) | normalised cell number [20, 25]: 0.93 | normalised cell number [20, 26]: 0.88 | fold change [15, 21]: 0.948 (inactive) | fold change [15, 22]: 1.94 | cell count [15, 23]: 8510 | cell count [15, 24]: 8980 | z-score [19]: -0.435 (inactive)

NCCNCCNCCN
parasite load remaining [1]: 41.3% (inactive) | viability [1]: 163% | nuclear beta-catenin stimulation ([2]; at 10 µM): 0.6% (inactive) | nuclear beta-catenin stimulation ([2]; stimulation, at 2 µM): 0.7% | insulin secretion stimulation [3]: 0.4% (inactive) | viability decrease [4]: 0.25% (inactive) | tube area decrease [5]: -7.4% (inactive) | GLP1 secretion stimulation [6]: -0.1% (inactive) | inhibition of viability [7]: 4.7% (inactive) | viability decrease (inhibition) [8]: -40.9% (inactive) | viability decrease (inhibition) [9]: 3.2% (inactive) | red/green cell ratio (normalised) [20]: 0.86 (inactive) | normalised cell number [20, 25]: 1.02 | normalised cell number [20, 26]: 0.88 | fold change [15, 21]: 0.908 (inactive) | fold change [15, 22]: 4.46 | cell count [15, 23]: 11700 | cell count [15, 24]: 12900 | remaining NAD [18]: 10 nM (inactive)
